An excerpt weighted towards active compounds, which were near 1.8% of everything screened.
PrPC TRFRET = cell surface PrPC inhibition, primary TR-FRET screen; P04156; TR-FRET read-out; inhibition, % at 13.8 µM; 370,000 compounds, 0.43% hits; AID 720596; in the data active means inhibition above about 24%; further: 0% = median of the test wells and 100% = reference compound wells
PrP 5UTR inh = suppresses PrP 5' UTR mRNA reporter expression | 340,000 compounds, 0.35% hits | cell-based PrP 5' UTR mRNA reporter, plate reader | inhibition, % (no concentration beside the values); in the data active means inhibition above about 52%; further: 0 = median of the neutral control wells
PriA SSB inh = K. pneumoniae PriA-SSBct interaction inhibition | inhibition, % at 33 µM | AlphaScreen SSBct-PriA binding, biotinylated peptide | 430,000 compounds, 0.6% hits | AID 1272365; in the data active means inhibition mostly above about 37%, no sharp cut-off; inactive means mostly below about 20%;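 further: plate controls were negative control peptide for no effect and reference peptide for full effect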
PfHsp40 yeast = restores yeast growth despite PfHsp40 toxicity. growth rescue, % at 12.5 µM. 340,000 compounds, 0.68% hits. S. cerevisiae expressing PfHsp40, growth rescue, ATP luminescence; in the data active means growth rescue above about 28%, passing the limit was not always enough; inconclusive means no clear call, values can overlap the other calls;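 further: yeast W303a lacking pdr1 and pdr3 grown in galactose medium; growth measured after three days at 30 °C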
MazEF act = activators of E. coli MazEF toxin-antitoxin RNase; 350,000 compounds, 0.32% hits; P0AE70; FAM/BHQ RNA-DNA oligo cleavage fluorescence, 5 h; activation, % at 20 µM; in the data active means activation above about 50%
Target sequence (P0AE70 whole entry, looked up): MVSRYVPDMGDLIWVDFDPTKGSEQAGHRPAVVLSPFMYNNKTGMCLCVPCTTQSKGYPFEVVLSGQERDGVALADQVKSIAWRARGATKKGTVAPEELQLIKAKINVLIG
PrP UTR cherry = prion 5' UTR mRNA inhibition, cherry-pick retest; shares compounds with PrP 5UTR inh; cell-based prion protein 5' UTR reporter, plate reader; inhibition, % at 2.5 µM; 1,100 compounds, 48% hits; AID 504592; in the data active means inhibition above about 54%; inconclusive means no clear call, values can overlap the other calls
Starred values were filed as active, the others as inactive; i = inactive; u = inconclusive; x = not tested or not shown.

SMILES	PrPC TRFRET	PrP 5UTR inh	PriA SSB inh	PfHsp40 yeast	MazEF act	PrP UTR cherry
O=C(Nc1ccc(COc2ccccc2)cc1)Oc1ccccc1N1CCOCC1	1.0	58.6*	7.1	-1.6	11.5	32.3
Cc1ccccc1CSc1ncc(C#N)c(N)n1	-0.7	x	-0.9	0.0	-28.2	x
Cc1c(Cl)cccc1NC(=S)NCCC(C)C	-5.2	-3.2	-18.8	0.1	3.5	x
O=C(NC(=S)Nc1ccc(-c2ccccc2)cc1)c1ccccc1	0.1	-15.8	-3.6	0.7	-5.9	x
Cc1cnc(C(=O)OCC(=O)C23CC4CC(CC(C4)C2)C3)cn1	-1.5	-3.0	-34.7	0.3	-11.8	x
Cc1nc(NCCCn2ccnc2)c2ccccc2n1	-5.5	-27.3	7.3	0.9	-2.5	x
COc1cccc2c1C(=O)c1c(O)c3c(c(O)c1C2=O)C[C@@](O)(C(=O)CO)C[C@@H]3O[C@H]1C[C@H](N)[C@@H](O)[C@H](C)O1	x	74.7*	45.8*	11.3	i	87.4*
Cc1occc1C(=O)NC1CCCc2ccccc21 (centres undefined)	-4.5	-25.4	-15.1	0.3	0.1	x
COC(=O)c1ccccc1NC(=O)Cn1c(-c2nonc2N)nc2ccccc21	x	70.3*	-11.2	0.4	-0.2	90.7*
Cc1cc2cc(CNC(=O)c3cccc(F)c3)ccc2n1C	x	x	-6.0	x	x	x
Cc1cc([N+](=O)[O-])c2ccccc2[n+]1[O-]	x	87.4*	2.6	126.6*	0.9	97.7*
COC(=O)c1ccc(-c2c(-c3ccccc3)ncc3cc(F)ccc23)cc1	2.4	-27.4	-19.6	0.5	-15.0	x
Nc1nc(-c2ccc(NC(=O)c3ccco3)cc2)cs1	7.2	66.5*	2.5	-1.4	14.5	16.5
CCC(=O)Nc1cc2nn(-c3ccc(C)cc3)nc2cc1C	2.2	67.6*	-6.5	0.4	1.1	62.4*
CCOC(=O)c1cnc(Nc2nc3ccccc3o2)nc1C	-9.0	64.9*	-14.3	-2.5	4.0	70.0*
CC(C)CCN(C(=S)Nc1cccc(F)c1)C1CCN(C(C)C)CC1	-7.4	79.2*	-7.5	1.0	-2.4	-18.6
COc1ccc(/C=C2\SC(=O)N(CCCC(=O)Nc3cc(Cl)ccc3C(=O)O)C2=O)cc1	-6.0	91.7*	4.6	5.5	-0.3	83.1*
CN(C)S(=O)(=O)c1cccc(NC(=S)NC(=O)c2ccco2)c1	3.7	-36.5	-4.6	-3.2	3.4	x
CCOC(=O)C1CCCN(C(=O)C(=O)Nc2ccc3nc4n(c(=O)c3c2)CCCCC4)C1 (centres undefined)	10.0	-1.0	-12.9	1.3	-5.8	x
Cc1cc2cc(C(c3nnnn3Cc3ccccc3)N3CCc4ccccc43)c(=O)[nH]c2cc1C (centres undefined)	-0.7	-18.2	-19.6	1.4	-6.5	x
CCOC(=O)c1c(C)[nH]c(C2=NNC(=NC3CC3)SC2)c1C	x	70.8*	17.3	0.0	6.6	53.6*
COc1ccc(/C=N/Nc2nnc(C)n2N)cc1OC	-10.1	76.1*	x	-1.5	3.8	-7.9
COc1ccc(C(=O)N/C(=C\c2ccc3c(c2)OCO3)C(=O)N2CCOCC2)cc1	0.0	76.6*	0.2	0.1	4.5	u
CSc1nc2ccc3nc(N)sc3c2s1	x	x	-4.0	x	x	x
CC(C)c1nnc(NC(=O)c2ccc3c(c2)OCO3)s1	2.3	53.9*	-19.5	-1.9	5.7	u
SMILES	PrPC TRFRET	PrP 5UTR inh	PriA SSB inh	PfHsp40 yeast	MazEF act	PrP UTR cherry
O=C(CSc1ncn[nH]1)Nc1ncc(C(F)(F)F)cc1Cl	0.8	74.8*	-10.7	-0.9	4.2	-11.4
S=C(NCc1ccco1)NC1CCCc2ccccc21 (centres undefined)	10.9	-14.5	1.7	-0.3	-2.4	x
C=CCn1c(SCc2c(C)noc2C)nc2ccccc2c1=O	5.5	66.7*	-12.1	0.0	0.5	82.4*
O=C1CCC(=O)N1CC1CC2CCC1C2 (centres undefined)	8.6	12.5	-0.8	-2.1	0.0	x
Clc1cccc(CNc2ccn3nc(-c4ccccc4)cc3n2)c1	10.2	x	x	x	x	x
Nc1cc(-c2ccccn2)[nH]n1	x	x	17.0	x	x	x
O=C(Nc1ccccc1Cl)c1ccccc1	5.6	-36.4	-1.2	-0.4	-3.0	x
CCOc1ccccc1N(CC(=O)Nc1cccnc1)S(=O)(=O)c1ccc(C)cc1	0.7	54.5*	-8.4	-0.1	1.0	-17.2
COc1cc(OC)c2c(-c3cccc(-c4ccc(C(C)=O)cc4)c3)cc(=O)oc2c1	x	64.2*	-7.2	-1.0	-13.2	92.7*
COc1cc(C2C(C#N)=C(N)Oc3cc(N)ccc32)cc(OC)c1OC (centres undefined)	-9.0	67.4*	8.2	0.5	8.2	88.0*
O=C(Nc1ccc(-c2nc3ccccc3s2)cc1)C1=COCCO1	-5.8	73.1*	-8.0	-0.8	-4.5	65.6*
COc1ccc(CNc2nc(NCc3ccc(OC)cc3)n(S(C)(=O)=O)n2)cc1	-1.6	-17.7	-3.1	-1.8	-5.0	x
CC(=O)Nc1ccc(Nc2cc(C)nc3c(-c4ccccc4)cnn23)cc1	15.8	59.6*	-42.8	u	6.0	-4.3
COc1cc(OC)c(OC)cc1/C=N/N(C)c1ccccc1	2.9	-10.4	x	2.5	1.3	x
Cc1ccc(NC(=O)CN(C)C(=O)C2COc3ccccc3O2)cc1 (centres undefined)	-1.4	75.3*	-10.2	-0.1	-0.7	-8.7
COc1ccc(N(C(=O)c2ccncc2)S(=O)(=O)c2ccc(OC)c(OC)c2)cc1	-5.7	-22.4	-11.5	0.6	2.9	x
Cc1ccc2nc(NCc3ccco3)c(C=NCc3ccco3)c(=O)n2c1	1.9	-53.7	1.0	-1.8	6.7	x
Cc1ccc(C(=O)C[n+]2ccccc2)cc1	-5.1	63.9*	-1.4	-0.3	1.6	-6.7
O=C(CCn1ccc(=O)[nH]c1=O)N1CCN(C(=O)C2CC2c2ccc3c(c2)OCO3)CC1 (centres undefined)	x	x	4.0	x	x	x
CC1(C)Oc2cc3oc(-c4cc(O)cc(O)c4)cc3cc2CC1O (centres undefined)	-9.5	70.7*	-4.3	0.4	14.3	u
COc1ccc([N+](=O)[O-])cc1NS(=O)(=O)c1ccc(C)cc1	-9.7	-18.6	2.6	0.0	0.1	x
Cc1cc2cc(CNC(=O)c3cccc(Cl)c3)ccc2n1C	x	x	-8.0	x	x	x
CCCN1C(=O)c2ccccc2NC1c1ccc(OC)c(CSc2ccccn2)c1 (centres undefined)	-6.0	-16.8	-16.2	-0.4	-8.0	x
CC(=O)OC(C)(C)/C=C/C(=O)[C@](C)(O)C1[C@H](O)C[C@@]2(C)C3CC=C4C(C[C@H](O)C(=O)C4(C)C)[C@]3(C)C(=O)C[C@]12C (some centres undefined)	x	83.6*	x	-1.3	-0.1	89.9*
CC(NC(=O)c1ccccc1F)C12CC3CC(CC(C3)C1)C2 (centres undefined)	-14.3	-14.8	-17.9	0.5	3.2	x
CCCS(=O)(=O)c1ccc(COC(=O)c2cccc(NC(=O)C(C)C)c2)cc1	2.8	-6.9	0.7	-0.5	-0.1	x
O=C(NCc1cccc(Oc2ccccn2)c1)c1ccccn1	x	x	-10.0	x	x	x
CCCN1C=CC(=C2C(=O)c3ccccc3C2=O)C=C1	-43.6	92.7*	-8.6	-0.6	2.1	96.3*
C/C=C/c1ccc(OCCCNC)c(OC)c1	1.0	-3.2	-12.5	-1.4	12.2	x

Bioassay records from PubChem BioAssay.
